# Several values for one entry are separate records, joined by “and”; a condition that tells them apart may be missing. Equal values may be shown once. Out of some 5,500 compounds screened, about 2,000 (36%) were called active. Roughly 18% stayed inconclusive and do not appear here. The list shows a part of the results. A number with no mark means an inactive call. Rule as the data show it: active = normalized growth mostly below about 0.91 (no sharp cut-off); inconclusive = no clear call, values can overlap the other calls; inactive = mostly above about 0.92.
# Test: chemical genetic growth profiling, strain panel (AID 1159580);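 also: tested at 20 µM; growth read once vehicle control cultures reached saturation at 30 °C; 1 = growth at the plate median or of vehicle wells; lower values mean less growth of the strain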
# Conditions: growth OD
compound,measurement,setting,value
CCOc1ccc(/C=C(\C)[N+](=O)[O-])cc1OC,normalized growth,"S. cerevisiae deletion strains, locus YAL013W, strain DEP1, active compounds read low",0.525 (active)
same,normalized growth,"S. cerevisiae deletion strains, locus YAR019C, strain CDC15, active compounds read low",0.976
same,normalized growth,"S. cerevisiae deletion strains, locus YBL105C, strain PKC1, active compounds read low",0.975
same,normalized growth,"S. cerevisiae deletion strains, locus YBR135W, strain CKS1, active compounds read low",0.97
same,normalized growth,"S. cerevisiae deletion strains, locus YBR136W, strain MEC1, active compounds read low",0.973
same,normalized growth,"S. cerevisiae deletion strains, locus YBR160W, strain CDC28, active compounds read low",0.971
same,normalized growth,"S. cerevisiae deletion strains, locus YBR229C, strain ROT2, active compounds read low",0.25 (active)
same,normalized growth,"S. cerevisiae deletion strains, locus YDL017W, strain CDC7, active compounds read low",0.97
same,normalized growth,"S. cerevisiae deletion strains, locus YDL028C, strain MPS1, active compounds read low",0.973
same,normalized growth,"S. cerevisiae deletion strains, locus YDL101C, strain DUN1, active compounds read low",0.426 (active)
same,normalized growth,"S. cerevisiae deletion strains, locus YDL108W, strain KIN28, active compounds read low",0.979
same,normalized growth,"S. cerevisiae deletion strains, locus YDL132W, strain cdc53, active compounds read low",0.991
same,normalized growth,"S. cerevisiae deletion strains, locus YDL134C, strain PPH21, active compounds read low",0.106 (active)
same,normalized growth,"S. cerevisiae deletion strains, locus YDL214C, strain PRR2, active compounds read low",0.471 (active)
same,normalized growth,"S. cerevisiae deletion strains, locus YDR052C, strain DBF4, active compounds read low",0.984
same,normalized growth,"S. cerevisiae deletion strains, locus YDR054C, strain cdc34, active compounds read low",0.978
same,normalized growth,"S. cerevisiae deletion strains, locus YDR226W, strain ADK1, active compounds read low",0.97
same,normalized growth,"S. cerevisiae deletion strains, locus YDR477W, strain SNF1, active compounds read low",0.516 (active)
same,normalized growth,"S. cerevisiae deletion strains, locus YEL061C, strain CIN8, active compounds read low",0.22 (active)
same,normalized growth,"S. cerevisiae deletion strains, locus YER123W, strain YCK3, active compounds read low",0.232 (active)
same,normalized growth,"S. cerevisiae deletion strains, locus YER133W, strain GLC7, active compounds read low",0.482 (active)
same,normalized growth,"S. cerevisiae deletion strains, locus YFL009W, strain cdc4, active compounds read low",0.98
same,normalized growth,"S. cerevisiae deletion strains, locus YFL029C, strain CAK1, active compounds read low",0.97
same,normalized growth,"S. cerevisiae deletion strains, locus YFR003C, strain YPI1, active compounds read low",0.978
same,normalized growth,"S. cerevisiae deletion strains, locus YFR019W, strain FAB1, active compounds read low",0.284 (active)
same,normalized growth,"S. cerevisiae deletion strains, locus YFR028C, strain CDC14, active compounds read low",0.974
same,normalized growth,"S. cerevisiae deletion strains, locus YGR040W, strain KSS1, active compounds read low",0.478 (active)
same,normalized growth,"S. cerevisiae deletion strains, locus YGR052W, strain FMP48, active compounds read low",0.382 (active)
same,normalized growth,"S. cerevisiae deletion strains, locus YGR078C, strain PAC10, active compounds read low",0.437 (active)
same,normalized growth,"S. cerevisiae deletion strains, locus YGR092W, strain DBF2, active compounds read low",0.226 (active)
same,normalized growth,"S. cerevisiae deletion strains, locus YHR030C, strain SLT2, active compounds read low",0.0845 (active) and 0.197 (active)
same,normalized growth,"S. cerevisiae deletion strains, locus YHR079C, strain IRE1, active compounds read low",0.313 (active)
same,normalized growth,"S. cerevisiae deletion strains, locus YHR082C, strain KSP1, active compounds read low",0.429 (active)
same,normalized growth,"S. cerevisiae deletion strains, locus YHR087W, strain rtc3, active compounds read low",0.401 (active)
same,normalized growth,"S. cerevisiae deletion strains, locus YHR205W, strain SCH9, active compounds read low",0.57 (active)
same,normalized growth,"S. cerevisiae deletion strains, locus YIL147C, strain SLN1, active compounds read low",0.973
same,normalized growth,"S. cerevisiae deletion strains, locus YJL095W, strain BCK1, active compounds read low",0.269 (active)
same,normalized growth,"S. cerevisiae deletion strains, locus YJL128C, strain PBS2, active compounds read low",0.964
same,normalized growth,"S. cerevisiae deletion strains, locus YJL157C, strain FAR1, active compounds read low",0.46 (active)
same,normalized growth,"S. cerevisiae deletion strains, locus YJL187C, strain SWE1, active compounds read low",0.434 (active)
same,normalized growth,"S. cerevisiae deletion strains, locus YJR016C, strain ILV3, active compounds read low",0.985
same,normalized growth,"S. cerevisiae deletion strains, locus YJR043C, strain POL32, active compounds read low",0.602 (active)
same,normalized growth,"S. cerevisiae deletion strains, locus YJR066W, strain TOR1 (second series), active compounds read low",0.126 (active)
same,normalized growth,"S. cerevisiae deletion strains, locus YJR066W, strain TOR1, active compounds read low",0.257 (active)
same,normalized growth,"S. cerevisiae deletion strains, locus YJR075W, strain HOC1, active compounds read low",0.178 (active)
same,normalized growth,"S. cerevisiae deletion strains, locus YKL048C, strain ELM1, active compounds read low",0.534 (active)
same,normalized growth,"S. cerevisiae deletion strains, locus YKL067W, strain YNK1, active compounds read low",0.458 (active)
same,normalized growth,"S. cerevisiae deletion strains, locus YKL101W, strain HSL1, active compounds read low",0.393 (active)
same,normalized growth,"S. cerevisiae deletion strains, locus YKL193C, strain SDS22, active compounds read low",0.973
same,normalized growth,"S. cerevisiae deletion strains, locus YKL203C, strain TOR2, active compounds read low",0.489 (active)
same,normalized growth,"S. cerevisiae deletion strains, locus YLR039C, strain RIC1, active compounds read low",0.285 (active)
same,normalized growth,"S. cerevisiae deletion strains, locus YLR058C, strain SHM2 (second series), active compounds read low",0.651 (active)
same,normalized growth,"S. cerevisiae deletion strains, locus YLR085C, strain ARP6, active compounds read low",0.163 (active)
same,normalized growth,"S. cerevisiae deletion strains, locus YLR113W, strain HOG1, active compounds read low",0.203 (active)
same,normalized growth,"S. cerevisiae deletion strains, locus YLR133W, strain CKI1, active compounds read low",0.547 (active)
same,normalized growth,"S. cerevisiae deletion strains, locus YLR262C, strain YPT6, active compounds read low",0.283 (active)
same,normalized growth,"S. cerevisiae deletion strains, locus YLR403W, strain SFP1, active compounds read low",0.497 (active)
same,normalized growth,"S. cerevisiae deletion strains, locus YML070W, strain DAK1, active compounds read low",0.295 (active)
same,normalized growth,"S. cerevisiae deletion strains, locus YML094W, strain GIM5, active compounds read low",0.145 (active)
same,normalized growth,"S. cerevisiae deletion strains, locus YMR001C, strain CDC5, active compounds read low",0.967
same,normalized growth,"S. cerevisiae deletion strains, locus YMR205C, strain PFK2 (second series), active compounds read low",0.554 (active)
same,normalized growth,"S. cerevisiae deletion strains, locus YMR219W, strain ESC1, active compounds read low",0.285 (active)
same,normalized growth,"S. cerevisiae deletion strains, locus YMR263W, strain SAP30, active compounds read low",0.463 (active)
same,normalized growth,"S. cerevisiae deletion strains, locus YMR277W, strain FCP1, active compounds read low",0.973
same,normalized growth,"S. cerevisiae deletion strains, locus YNL006W, strain LST8, active compounds read low",0.976
same,normalized growth,"S. cerevisiae deletion strains, locus YNL020C, strain ARK1, active compounds read low",0.528 (active)
same,normalized growth,"S. cerevisiae deletion strains, locus YNL153C, strain GIM3, active compounds read low",0.171 (active)
same,normalized growth,"S. cerevisiae deletion strains, locus YNL161W, strain CBK1, active compounds read low",0.961
same,normalized growth,"S. cerevisiae deletion strains, locus YNL183C, strain NPR1, active compounds read low",0.359 (active)
same,normalized growth,"S. cerevisiae deletion strains, locus YNL207W, strain RIO2, active compounds read low",0.977
same,normalized growth,"S. cerevisiae deletion strains, locus YNL222W, strain SSU72, active compounds read low",0.976
same,normalized growth,"S. cerevisiae deletion strains, locus YNL298W, strain CLA4 (second series), active compounds read low",0.204 (active)
same,normalized growth,"S. cerevisiae deletion strains, locus YNL307C, strain MCK1 (second series), active compounds read low",0.364 (active)
same,normalized growth,"S. cerevisiae deletion strains, locus YNL322C, strain KRE1, active compounds read low",0.873 (active)
same,normalized growth,"S. cerevisiae deletion strains, locus YNR030W, strain Alg12, active compounds read low",0.0808 (active)
same,normalized growth,"S. cerevisiae deletion strains, locus YOL006C, strain TOP1, active compounds read low",0.0719 (active)
same,normalized growth,"S. cerevisiae deletion strains, locus YOL078W, strain AVO1, active compounds read low",0.98
same,normalized growth,"S. cerevisiae deletion strains, locus YOL136C, strain PFK27, active compounds read low",0.374 (active)
same,normalized growth,"S. cerevisiae deletion strains, locus YOR061W, strain CKA2, active compounds read low",0.571 (active)
same,normalized growth,"S. cerevisiae deletion strains, locus YOR119C, strain RIO1, active compounds read low",0.444 (active)
same,normalized growth,"S. cerevisiae deletion strains, locus YOR231W, strain MKK1, active compounds read low",0.289 (active)
same,normalized growth,"S. cerevisiae deletion strains, locus YOR329C, strain SCD5, active compounds read low",0.965
same,normalized growth,"S. cerevisiae deletion strains, locus YPL031C, strain PHO85, active compounds read low",0.409 (active)
same,normalized growth,"S. cerevisiae deletion strains, locus YPL055C, strain LGE1, active compounds read low",0.86 (active)
same,normalized growth,"S. cerevisiae deletion strains, locus YPL153C, strain RAD53, active compounds read low",0.318 (active)
same,normalized growth,"S. cerevisiae deletion strains, locus YPL204W, strain HRR25, active compounds read low",0.431 (active)
same,normalized growth,"S. cerevisiae deletion strains, locus YPL209C, strain IPL1, active compounds read low",0.968
same,normalized growth,"S. cerevisiae deletion strains, locus YPL241C, strain CIN2, active compounds read low",0.0938 (active)
same,normalized growth,"S. cerevisiae deletion strains, locus YPL256C, strain CLN2, active compounds read low",0.266 (active)
same,normalized growth,"S. cerevisiae deletion strains, locus YPR025C, strain CCL1, active compounds read low",0.969
same,normalized growth,"S. cerevisiae deletion strains, locus YPR106W, strain ISR1, active compounds read low",0.972
same,normalized growth,"S. cerevisiae deletion strains, locus YPR111W, strain DBF20, active compounds read low",0.978
same,normalized growth,"S. cerevisiae deletion strains, locus YPR135W, strain CTF4, active compounds read low",0.233 (active)
same,normalized growth,"S. cerevisiae deletion strains, strain NNK1, active compounds read low",0.975
same,normalized growth,"S. cerevisiae deletion strains, strain TSCII, active compounds read low",0.977
same,normalized growth,"S. cerevisiae strains, strain wild type, active compounds read low",0.0825 (active)
